This note sets out measurements from PubChem BioAssay AID1645870 (National Center for Advancing Translational Sciences (NCATS), 2021).

“And” between values parts separate entries of the source, which are not always exact repeats. Equal entries are not always repeated. In all, about 59,000 compounds went through this assay and about 1,500 (2.5%) were called active. Another 10% or so got no clear call; they are omitted. The call rests on the fitted dose curve; in most records, active means well fitted inhibition curve with a large enough effect; inconclusive means small, poorly fitted or top-dose-only effect; inactive means flat fitted curve, though single readings scatter. Shown is part of a subset that was picked to be rich in actives. Where a call stands in place of a potency, no number is given. A structure can be active in one record and inactive in another.
Potency means the concentration at half of the fitted maximal effect.

Sequence of N-terminal Xaa-Pro-Lys N-methyltransferase 1 (Homo sapiens) (Q9BV86 whole entry, looked up): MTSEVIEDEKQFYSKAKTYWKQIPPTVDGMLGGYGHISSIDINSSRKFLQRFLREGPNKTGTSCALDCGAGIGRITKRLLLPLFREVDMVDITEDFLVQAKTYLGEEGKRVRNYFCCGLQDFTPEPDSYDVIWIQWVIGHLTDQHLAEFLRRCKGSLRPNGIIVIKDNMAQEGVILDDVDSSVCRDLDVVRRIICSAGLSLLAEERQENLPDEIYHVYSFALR

The assay addresses N-terminal Xaa-Pro-Lys N-methyltransferase 1 (Homo sapiens) (UniProt Q9BV86). Nature of the assay: Primary qHTS for Inhibitors of N-terminal methyltransferase 1 (NTMT1): MTaseGlo Assay. Further: nearly all actives have a fitted effect of over 65% in size. The settings on record: NTMT1 MTase-Glo SAH luminescence, purified enzyme; series mostly up to 114 µM. The source says:
Assay Submitter (PI): Rong Huang Ph.D.
Purdue University, West Lafayette, IN 47907
The N-terminal methytransferase 1 is the first methyltransferase that methylates protein alpha-N-amines and plays an important role in regulating cell mitosis, chromatin interactions and DNA repair. It is observed to be over-expressed in various cancer patient tissues like malignant melanoma and colorectal cancer tissues. Knockdown of NTMT1 in cancer cells causes cell mitotic defects and enhances sensitivity to DNA damaging chemotherapeutics. […] These critical cellular processes in which NTMT1 is implicated, coupled with emerging links to cellular dysfunction, strengthen the inference that NTMT1 is a compelling novel anticancer target. Progress have been made in understanding the molecular properties of NTMT1 and the biological consequences of protein alpha-N-terminal methylation, but there are no specific small molecule probes available for NTMT1 to fully characterize its MTase activity. To address this unmet need, a panel of assay is created and established to enable quantitative high-throughput screening (qHTS) for novel, potent, and selective small molecule NTMT1 inhibitors. Two orthogonal qHTS that use different reagents (ThioGlo vs. MTaseGlo) are developed for primary robotic screening against the NCATS chemical library of more than 400,000 small molecules. Identified inhibitors are reacquired, validated, and further characterized.
MTaseGlo Assay is a luminescence screen that measure the activity of methyltransferases based on the reaction product S-adenosyl homocysteine (SAH). The substrate SAM is converted to SAH upon enzyme activation. MTase-Glo reagent and detection solution convert SAH to ATP and measure the light from the luciferase reaction.
Materials: NTMT1 enzyme, substrate SPKRIA, control peptide RCC1-6 is provided by the Huang laboratory.
SEQUENCE No. (e.g., 1, 2, 3, etc.); […] (e.g., Cells, Incubation, Reagent, etc.); VALUE; DESCRIPTION
1; Enzyme; 3 uL; Dispense enzyme mixture (final concentrations of 125 nM NTMT1 and 100 uM SAM) into Greiner 1536-well white / solid bottom assay plate (Greiner Bio One, Monroe, NC).
2; Compounds; 23 nL; Compounds and controls were transferred via a Kalypsys Pin Tool (Wako USA) equipped with a 1536-slotted pin array (Wako Automation, Richmond, VA)
3; Incubation; 15 min; Incubate at room temperature
4; Substrate; 1 uL; Dispense 1 uL of substrate at final concentration of 1 uM. Buffer solution was dispensed in control wells. The assay plate was covered with metal lids.
5; Incubation; 30 min; Incubate at room temperature, protected from lights.
6; Reagent; 1 uL; Dispensed 5x MTase-Glo detection reagent (R) into the assay plate. The plate was covered with metal lids.
7; Incubation; 30 min; Incubate the assay plates at room temperature in the dark to allow for SAH to be converted to ADP.
8; Reagent; 5 uL; Dispense 5 uL of 1x MTase-Glo Detection Solution (R) to allow for ADP to be converted to ATP which was then detected with a luciferase reaction.
9; Centrifuge; 15 sec; Centrifuge the assay plate for 15 seconds at 1000 RPM.
10; Incubation; 30 min; Assay plates were incubation at room temperature in the dark.
11; Detection; Luminescence; Plates were read on ViewLux detector (PerkinElmer). Data were normalized to no-enzyme (0% activity) and no-inhibitor (DMSO; 100%) controls, and the resulting percent inhibition data were fitted to a 4-parameter Hill equation using GraphPad Prism.
(Quantitative high-throughput screening tests each substance at several concentrations.)
Regarding `Cc1cnc(-c2ccccc2C(C)C)nc1NCC1CCN(C)CC1`, the Potency result was “inactive”. For `N#Cc1ccc(N[S+](=O)([O-])c2ccc(Nc3nc(-c4ccccc4)cs3)cc2)cc1` the value was “inactive”. Turning to `Cc1ccccc1-c1ccc(NC(=O)c2cccs2)cn1`, the Potency entry was “inactive”. The entry for `Cc1cc(C)n2ncc(C(=O)Nc3cccc(C#N)c3)c2n1` is “inactive”. For `Cc1cccc(C(=O)Nc2ccc(S(=O)(=O)N3CCCCC3c3cccnc3)cc2)c1` (configuration not stated), the Potency entry is “inactive”.

Consider `COc1cc2nc(Nc3ccccc3)nc(NC3CC3)c2cc1OC`, for which the Potency was 50.1 µM (active).

On to `COc1cc(Nc2ncc(F)c(Nc3ccc4c(n3)NC(=O)C(C)(C)O4)n2)cc(OC)c1OC`, for which the Potency result was “inactive and 1.52 µM (active)”. `COc1ccc(NC(=O)CSc2nc3ccccc3[nH]2)cc1`: the Potency result is “inactive”. For `Oc1ccccc1-c1nc2ccc(Cl)cn2c1Nc1ccc2c(c1)OCCO2` the value was “inactive”; for `COCC1CCCN(C(=O)CC(c2ccc3c(c2)OCO3)c2c(O)cc(OC)cc2OC)C1` (configuration not stated), “inactive”; for `Cc1cc(-c2nnc3n2CCCCC3)c(C)n1-c1ccc(C(F)(F)F)cc1`, “inactive”. The figure for `CCN(CC)CCNC(=O)Cn1ncc2c3ccccc3n(Cc3ccccc3C)c2c1=O` is 89.1 µM (active). For `CC(C)(C)C1CCc2c(sc(NC(=O)c3ccccc3F)c2C(=O)N2CCCCC2)C1` (configuration not stated) the value was “inactive”; for `CCc1ccc(CNC(=O)c2cc3c(=O)n(CC)c4ccccc4c3s2)cc1`, “inactive”.

In the case of `Cc1[nH]c(/C=C2\C(=O)Nc3ccc(S(=O)(=O)Cc4c(Cl)cccc4Cl)cc32)c(C)c1C(=O)N1CCC[C@@H]1CN1CCCC1`, the Potency is 11.2 µM (active). For `FC(F)(F)c1cc(Cl)cc(-c2ccc(CNc3nc(-c4ccccc4C(F)(F)F)nc4ccccc34)cc2)c1` the value was “inactive”; for `Cc1cccc(N2CCN(c3ccc(C(=O)O)cc3NC(=O)c3ccccc3F)CC2C)c1` (configuration not stated), 70.8 µM (active); for `COc1cc(NS(=O)(=O)c2ccc(C)cc2)ccc1C(=O)Nc1nc(-c2ccccc2)cs1`, “inactive”. The entry for `CC(C)c1ccc2c(c1)c(SC(C)(C)C)c(CC(C)(C)C(=O)O)n2Cc1ccc(Cl)cc1` is “inactive and 79.4 µM (active)”; for `Oc1ccc(/C=C/c2c(F)cccc2F)c2cccnc12` it is “inactive”. The entry for `COc1ccc(C2=Nn3c(nnc3-c3ccccc3F)SC2)cc1OC` is “inactive”. As for `CN1CCOc2cc(S(=O)(=O)N3CCN(S(=O)(=O)c4c(F)cccc4F)CC3)cnc21`, the Potency entry was “inactive”. For `Cc1ccc(C)c(NC(=O)Cn2ccn(-c3ccc(F)cc3)c(=O)c2=O)c1` the value was “inactive”. As for `CCN(CC)CCNC(=O)c1c(C)[nH]c(C=C2C(=O)Nc3ccc(F)cc32)c1C`, the Potency is 44.1 µM (active). The entry for `Cc1cc(Nc2cc(C)c(C#N)c(NC(C)CCCC(C)(C)O)n2)n[nH]1` (configuration not stated) is “inactive”; for `Cc1c(C)n(Cc2ccc(Cl)cc2)c2ccc(C(=O)N3CCN(c4ccccc4F)CC3)cc12` it is “inactive”; for `CCOc1ccc(NC(=O)c2c(NC(=O)Cc3ccccc3)sc3c2CCCCC3)cc1` it is 44.7 µM (active). For `NC(=O)C1CCN(c2ncc(-c3ccc(Cl)cc3)s2)CC1` the value was “inactive”. The entry for `Fc1cc(Nc2nc(-c3ccncc3)nc3ccccc23)ccc1-n1cncn1` is “inactive”; for `O=C1CCCC2=C1[C@@]1(CCC(c3ccccc3)C1)N=C(Nc1nc3ccccc3o1)N2` (some centres not stated) it is “inactive”.

`CCOC(=O)c1scc(-c2ccccc2)c1S(=O)(=O)Nc1ccccc1F`: the Potency entry was “inactive”.

Regarding `NC(=O)C1CCN(c2cc(-c3ccc4c(c3)OCCCO4)ncn2)CC1`, the Potency result was “inactive”. The entry for `COc1cccc(C(=O)Nc2ccc3oc(-c4ccc5ccccc5c4)nc3c2)c1` is “inactive”; for `CN(C)c1ccc(C(=O)NCC(=O)OC(C(=O)Nc2cc(C(F)(F)F)ccc2Cl)c2ccccc2)cc1` (configuration not stated) it is “inactive”. Take `O=C(OC/C=C/CSc1nnc(-c2cccc3ccccc23)o1)c1ccc(F)cc1`: the Potency result is “inactive”. For `CCOc1ccccc1NC(=O)CN1CCN(S(=O)(=O)c2ccc(Br)cc2)CC1` the value was “inactive”; for `O=C(O[C@@H]1Cc2c(O)cc(O)cc2O[C@H]1c1cc(O)c(O)c(O)c1)c1cc(O)c(O)c(O)c1`, 44.7 µM (active); for `Cc1ccc(Cn2ncc3c4sc(C)cc4n(C)c3c2=O)c(C)c1`, “inactive”.

Regarding `COc1cccc(C(=O)Nc2nnc(S(=O)(=O)N3CCOCC3)s2)c1`, the Potency result is “inactive”. For `COc1ccc(-c2cncc(NC(=O)c3cccs3)c2)cc1OC`, the Potency result was “inactive”. For `O=C1CCc2cc(S(=O)(=O)Nc3cccc(Oc4ccccc4)c3)ccc2N1` the value was “inactive”; for `O=C1CCCC2=C1C(c1[nH]ncc1Cl)N=C(Nc1nc3ccc(F)cc3o1)N2` (configuration not stated), “inactive”. For the molecule `O=C(NCc1nnc(C(=O)Nc2ccc(C(F)(F)F)cc2Cl)o1)c1ccccc1`, the Potency entry was “inactive”.

For the molecule `Cc1cc(C)n2ncc(C(=O)Nc3ccc(C)c(C)c3)c2n1`, the Potency result was “inactive”.

Take `O=C(Nc1ccc(-c2ccc(Cl)c(Cl)c2)cc1)C1=C(O)c2ccccc2S(=O)(=O)N1`: the Potency entry was “inactive”.

As to `Cc1c(Cl)cccc1S(=O)(=O)Nc1nc(CCN2CCOCC2=O)cs1`, the Potency entry was “inactive”.

Consider `C=Cc1c(C)c2cc3nc(cc4[nH]c(cc5nc(cc1[nH]2)C(C)=C5CCC(=O)O)c(CCC(=O)OC)c4C)[C@@]1(C)C3=CC=C(C(=O)OC)[C@H]1C(=O)OC`, for which the Potency is 50.1 µM (active). `Cc1ccc(Nc2c(-c3ccc(C)s3)nc3ccccn23)cc1`: the Potency entry is “inactive”. For `Cc1cc(Nc2cc(CN3CCOCC3)c3nc(C)c(Cc4ccc(Cl)cc4F)n3n2)n[nH]1` the value was 30.4 µM (active) and 7.08 µM (active) and 11.2 µM (active); for `COc1ccc(NC(=O)c2cnn3c(-c4ccccc4)cc(C)nc23)cc1`, “inactive”; for `COc1ccc(C2Nc3ccccc3C(=O)N2Cc2cccs2)cc1COc1c(C)cccc1C` (configuration not stated), “inactive”. The entry for `NS(=O)(=O)c1ccc(NC(=O)C(=O)Nc2ccc3nc4n(c(=O)c3c2)CCCCC4)cc1` is “inactive”; for `O=C1NS(=O)(=O)c2cc(Cl)ccc21` it is “inactive”; for `Cc1cc(-c2nnc3n2CCCCC3)c(C)n1-c1cccc(Cl)c1` it is “inactive”. For `Cc1cc2c(s1)c1cnn(Cc3cc(F)c(Cl)cc3Cl)c(=O)c1n2C`, the Potency entry was “inactive”. For `COc1cc(F)c(S(=O)(=O)N2CCCN(S(=O)(=O)c3ccc(N)cc3)CC2)c(F)c1`, the Potency entry was “inactive”. In the case of `C(#Cc1cccs1)c1cccnc1`, the Potency entry was “inactive”.
